Sampled rows, rich in hits. Any-hit rate of the full collection: about 1.1%.
gsp ag: agonists of gsp mutant (McCune-Albright syndrome). gsp mutant cells, cAMP HTRF, 30 min. Potency, µM (top dose mostly 76.9 µM), for the others: at the top dose activation (cAMP increase), hits mostly activators. actives 0.13% (n = 340,000); active = well fitted activation curve with a large enough effect; inconclusive = small, poorly fitted or top-dose-only effect, or another doubt; inactive = no such curve, though single readings can be large or run the other way; cell line not stated here;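 note: phosphodiesterase inhibitor Ro 20-1724 added with compounds to block cAMP breakdown; potency is the fitted concentration of half-maximal effect; nearly all actives have a fitted effect of over 60% in size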
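Cells stably selected in G418 were plated at 2000/well, grown 16-24 hr, then given compounds in DMSO with the PDE inhibitor […] (300 uM solution added) for 30 min at 37C; cAMP was read by HTRF.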
Tb PFK block: blocks T. brucei phosphofructokinase; O15648; T. brucei PFK, ADP-Glo luminescence; Potency, µM (series often up to 57.5 µM), for inactives: at the highest dose activity, negative = inhibition, hits mostly inhibitors; actives 0.17% (n = 330,000); AID 485367;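 note: potency is the fitted concentration of half-maximal effect; 0% = uninhibited 1x PFK enzyme wells and -100% = no-enzyme wells; nearly all actives have a fitted effect of over 60% in size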
Target sequence (O15648 whole entry, looked up): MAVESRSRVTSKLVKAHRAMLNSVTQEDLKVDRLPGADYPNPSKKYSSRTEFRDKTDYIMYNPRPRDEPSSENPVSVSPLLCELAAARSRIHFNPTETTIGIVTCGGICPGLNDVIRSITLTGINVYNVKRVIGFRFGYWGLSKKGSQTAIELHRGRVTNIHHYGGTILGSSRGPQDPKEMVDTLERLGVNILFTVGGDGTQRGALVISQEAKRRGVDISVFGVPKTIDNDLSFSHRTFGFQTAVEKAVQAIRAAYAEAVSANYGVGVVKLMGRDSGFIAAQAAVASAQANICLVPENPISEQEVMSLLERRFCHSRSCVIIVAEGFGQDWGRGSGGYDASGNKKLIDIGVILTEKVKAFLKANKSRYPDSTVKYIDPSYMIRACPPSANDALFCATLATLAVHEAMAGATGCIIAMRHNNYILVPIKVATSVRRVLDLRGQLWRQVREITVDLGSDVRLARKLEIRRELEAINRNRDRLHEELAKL
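ADP-Glo luminescence quantified ADP after 45 min at room temperature, with 1.25 nM T. brucei PFK, 0.1 mM ATP and 0.5 mM fructose-6-phosphate in pH 8.0 TEA buffer. qHTS titrations up to 57 µM; curves classified by quality.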
p53 reactivator: mutant p53 re-activation in reporter cells | H1299 p53-A138V BP100-luciferase reporter, luminescence, 24 h | actives 0.063% (n = 320,000) | Potency, µM (top dose mostly 92.2 µM), for the others: top-dose activity change, positive = activation, most hits filed as activators; note: potency is the fitted concentration of half-maximal effect; % of control where 0% means no effect; nearly all actives have a fitted effect of over 45% in size
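H1299 (p53-null), stable ts p53-A138V + BP100-Luc; 1000 cells/well, Opti-MEM/10% FBS; cpd 4 pt, 1:5; 24 h, 37 deg C, 5% CO2; detection reagent 10 min RT; luminescence.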
RXFP1 antag: RXFP1 (human) relaxin receptor antagonism. Q9HBX9. HEK293-RXFP1, relaxin-stimulated cAMP HTRF, 30 min; stronger effect = lower value. activity change, negative = inhibition, % at 57.5 µM. actives 0.59% (n = 350,000);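 active = activity change of -60% or lower, but not beyond a set lower limit; inconclusive = change between -60% and -40%, or beyond the set limit; inactive = change above -40%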; note: % is set by controls: 0 for no effect and ±100 for the full control effect
RXFP1 ag: agonists of human relaxin receptor RXFP1; Q9HBX9; HEK293T-RXFP1 cAMP TR-FRET, 30 min; response scale: percent of porcine relaxin response, buffer zero; Potency, µM (doses to about 57.5 µM), for inactives: at the top dose activation, usual class: activators; actives 0.3% (n = 370,000); note: potency is the fitted concentration of half-maximal effect; % is set by controls: 0 for no effect and ±100 for the full control effect; nearly all actives have a fitted effect of over 60% in size
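cAMP rise read by TR-FRET after 30 min, 37C compound exposure (up to 58 uM) in RXFP1-transfected HEK293 cells with Ro 20174 present. EC50 from Hill-equation fits, with 29 nM porcine relaxin as 100% and buffer as basal.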
gsp antag: antagonists of gsp mutant (McCune-Albright syndrome). actives 0.4% (n = 340,000). gsp-mutant cells, cAMP HTRF, 30 min. Potency, µM (doses to about 76.9 µM), inactives show top-dose activity change, negative = inhibition, actives largely listed as inhibitors. AID 624288; calls by dose curve; cell line not stated here;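 note: intracellular cAMP measured with PDE inhibitor Ro 20-1724 present during compound exposure; potency is the fitted concentration of half-maximal effect; % is set by controls: 0 for no effect and ±100 for the full control effect; nearly all actives have a fitted effect of over 65% in size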
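HTRF cAMP measurement after 30 min RT detection following 30 min, 37C compound treatment alongside […] (added as 300 uM solution) in G418-selected cells seeded at 2000/well and grown 16–24 h.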
Starred values were filed as active, the others as inactive; ? = inconclusive; nt = not tested or not shown; ! = repeats disagree; [ ] = remark or other dose. Unless noted, calls come from the whole dose curve; as a rule, active = well fitted curve in the direction sought with a large enough effect; inconclusive = small, poorly fitted or top-dose-only effect, or another doubt; inactive = no such curve, though single readings can be large; an effect the other way counts as inactive or inconclusive.

SMILES	gsp ag	Tb PFK block	p53 reactivator	RXFP1 antag	RXFP1 ag	gsp antag
CCc1ccccc1-n1c(SCC(=O)Nc2ccc(C)cc2)nc2n[nH]c(C)c2c1=N	nt	nt	nt	-87*	7%	nt
O=C(CCCn1c(=S)[nH]c2cc3c(cc2c1=O)OCO3)NCc1ccco1	4%[15.4 µM]	1%	0%	-64*	6%	10%
CCOC(=O)c1c(C)[nH]c(C(=O)COC(=O)CCC(=O)c2ccc3c(c2)OCCO3)c1C	5%	2%	1%	-2	0%	28µM*
CC1(C)NC(=O)N(CC(=O)OCC(=O)c2ccc(Br)s2)C1=O	10µM*	0%	11%	15	nt	14%
COc1ccc(CCN2C(=O)/C(=C\c3ccco3)SC2=S)cc1OC	5%	-4%	5%	-77*	0%	-4%
CC(=O)c1ccc(N2CCN(c3ccc(C(N)=O)cc3[N+](=O)[O-])CC2)cc1	4%	-2%	15%	6	0%	32µM*
CCOc1ccccc1NC(=O)COC(=O)C(CC)c1ccccc1 (stereo unspecified)	25%	-6%	0%	-11	1%	10µM*
Cc1ccc(S(=O)(=O)N(C)CC(=O)Nc2cc(C)ccn2)cc1	1%[15.4 µM]	-3%	?	-83*	-1%	2%
COc1cccc(CC2(CO)CCCN(Cc3ccc(C)s3)C2)c1 (stereo unspecified)	13%[15.4 µM]	-1%	0%	-78*	-1%	5%
Cn1sc(NC(=O)c2cccc(Cl)c2)nc1=O	15%	1%	?	-25	1%	28µM*
COc1cc(C(=O)Nc2nc(-c3cc(C)ccc3C)c(C)s2)ccc1OCC(=O)Nc1ccc(F)cc1	?	-1%	-1%	3	32µM*	5%
CCC(=O)N1CCN(c2ccccc2NC(=O)c2ccc(-c3cccc([N+](=O)[O-])c3)o2)CC1	-1%[15.4 µM]	10%	-3%	-4	1%	5.6µM*
Oc1c(C(c2cccs2)N2CCN(c3cccc(Cl)c3)CC2)sc2ncnn12 (stereo unspecified)	-32%	-8%	-1%	-2	-1%	-19%
CC1CCN(C(=O)CSc2nnc3c(n2)[nH]c2ccc(F)cc23)CC1	3%	2%	3%	-7	3%	-1%
CN(CCOc1ccc(Cl)cc1)C(=O)c1cc(-c2ccco2)nc2ccccc12	-3%	-5%	-7%	-70*	3%	?
CC1(C)CC(C(CCN(Cc2ccccc2)C(=O)c2ccco2)c2ccc(F)cc2)CCO1 (stereo unspecified)	-3%	0%	1%	-28	2%	28µM*
CSc1ccccc1-c1nnc(-c2ccc(Cl)cc2Cl)o1	?	5%[0.46 µM]	?	-6	4%	7%
COCCn1c(C)cc(C(=O)COC(=O)c2cncc(Br)c2)c1C	12%	2%	?	-9	-5%	2%
O=C(C1=C(O)C(=O)N(CCCN2CCOCC2)C1c1ccc(Cl)cc1)c1cc2ccccc2o1 (stereo unspecified)	11µM*	1%	18%	11	0%	20%
O=[N+]([O-])c1ccc(CSc2nnc3ccccn23)cc1	18µM*	-2%	5%	-1	17%	1%
COc1ccc(NC(=O)COC(=O)CN2C(=O)NC(C)(C)C2=O)cc1	-4%	-2%	-6%	3	0%	11%
C=C(CN(C)C)C(=O)c1ccc(C)cc1C	27%	nt	nt	-81*	nt	50µM*
COCC1CCN(C(=O)c2cc(COc3cccc4cnccc34)on2)CC1	36%	0%	-7%	5	0%	-22%
CC(=O)Nc1ccc(-c2cc(C(=O)O)c3c(-c4ccccc4)[nH]nc3n2)cc1	nt	nt	nt	-12	5%	nt
CCCCN(C)C(=O)Cn1ncc2c3ccccc3n(CCC)c2c1=O	-2%[15.4 µM]	0%	-2%	-5	2%	-1%
SMILES	gsp ag	Tb PFK block	p53 reactivator	RXFP1 antag	RXFP1 ag	gsp antag
COc1ccc2c(-c3ccccc3)cc(=S)[nH]c2c1	4%[15.4 µM]	-1%	-2%	-17	13%	-1%
Cc1noc(NS(=O)(=O)c2ccc(NC(=O)c3ccc(N4C(=O)c5ccccc5C4=O)cc3)cc2)c1C	-2%[15.4 µM]	-2%	1%	-33	5%	3%
NNC(=O)CSc1nc(-c2ccccc2)nc2c1CCCC2	12%	2%	-1%	-69*	0%	-6%
Cc1ccc(C(=O)Nc2ccccc2C(=O)O)cc1S(=O)(=O)N1CCCCCC1	nt	nt	nt	-102*	0%	nt
CC1Cc2cc(/C(O)=C3/C(=O)C(=O)N(CCN4CCOCC4)C3c3cccc(Cl)c3)ccc2O1 (stereo unspecified)	?	-3%	-2%	19	22%	-1%
Cc1cc(=O)oc2c(C)c(OCC(=O)N3CCN(c4cccc(Cl)c4)CC3)ccc12	-95%	21µM*	-11%	6	-7%	-8%
CCCCn1c(=N)n(CCOc2ccccc2OC)c2ccccc21	nt	nt	nt	-14	-4%	nt
Cc1cccc(N2CCN(Cc3ccc(Br)o3)CC2)c1C	-12%	-1%	nt	-16	0%	0%
OC(CN1CCC(Cc2ccccc2)CC1)C(F)(F)F (stereo unspecified)	7%	-8%	18%	1	0%	6%
CCOc1ccc(NC(=O)c2ccncc2)cc1	15%	-1%	18%	12	0%	6%
COc1ccc(C(C)=O)cc1CSc1nnc(Nc2ccc(C)cc2C)s1	-14%[15.4 µM]	7%	-16%	5	2%	-29%
Cc1ccc(S(=O)(=O)N(C)C)cc1NC(=O)c1cccs1	1%	1%	-6%	4	4%	11%
COc1ccc(CCNc2ncnc3c2oc2ccccc23)cc1OC	?	0%	-2%	-36	0%	?
O=C(C=Cc1ccc2c(c1)OCO2)c1ccccc1	-31%	nt	nt	-9	nt	-4%
Cn1c(O)c(/C=N/NC(=O)c2cc3ccccc3cc2O)c2ccccc21	-8%[15.4 µM]	7%	?	?	5%	35µM*
O=C(CCCOc1ccc(Cl)cc1)Nc1nncs1	2%	-4%	-18%	1	3%	1%
C=CCn1c(SCc2ccc(C(=O)Nc3nccs3)cc2)nnc1-c1ccc(C)c(Cl)c1	-12%	-1%	-6%	-5	0%	?
Cc1ccc(-c2nc3cc(N)ccc3o2)c(C)c1	32µM*	6%	18%	2	17%	16%
CCCCN1C(=O)c2ccc(C(=O)N(C)CC(=O)Nc3ccc(OCC)c(OCC)c3)cc2C1=O	3%[15.4 µM]	2%	16%	-6	nt	-1%
CCN(C(=O)c1cc2c(=O)n3ccccc3nc2s1)C1CCCCC1	-2%[15.4 µM]	5%	4%	-2	28%	nt
O=S(=O)(/N=C(/Nc1ccccn1)c1ccccc1)c1ccc(F)cc1	?	-4%	8%	-19	-1%	2%

High-throughput results deposited in PubChem by National Center for Advancing Translational Sciences (NCATS).
